As usually defined, the AC50 is the concentration giving half of the maximal activity seen.

The structures appear in SMILES notation. Inconclusive results are not listed. Some compounds were tested as several samples or in several runs, with calls that do not always agree. The source made the active and inactive calls. Rule for the calls, unless noted: active = hit-call score of the fitted dose curve at least 0.9, where 1 is the maximum; inactive = score below 0.9.

The target of assay [1] is Retinoic acid receptor RXR-alpha (Homo sapiens) (UniProt P19793). The assay can be described thus: ATG_RXRa_TRANS: Attagene TRANS-FACTORIAL HepG2 Assay for human Retinoid X Receptor alpha (RXRa) (AID 2283012; active = hit-call score of the fitted dose curve at least 0.9, where 1 is the maximum). An outline of the steps: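 Read-out: fluorescent reporter-transcript fragments quantified by capillary electrophoresis after RT-PCR. Transiently transfected HepG2 cells carrying GAL4-UAS reporters and NR-GAL4 chimeras were exposed to chemical for 24 h; activity scored as increase over DMSO.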
Retinoic acid receptor RXR-alpha (Homo sapiens), sequence (P19793 whole entry, looked up, the tested form may be a part): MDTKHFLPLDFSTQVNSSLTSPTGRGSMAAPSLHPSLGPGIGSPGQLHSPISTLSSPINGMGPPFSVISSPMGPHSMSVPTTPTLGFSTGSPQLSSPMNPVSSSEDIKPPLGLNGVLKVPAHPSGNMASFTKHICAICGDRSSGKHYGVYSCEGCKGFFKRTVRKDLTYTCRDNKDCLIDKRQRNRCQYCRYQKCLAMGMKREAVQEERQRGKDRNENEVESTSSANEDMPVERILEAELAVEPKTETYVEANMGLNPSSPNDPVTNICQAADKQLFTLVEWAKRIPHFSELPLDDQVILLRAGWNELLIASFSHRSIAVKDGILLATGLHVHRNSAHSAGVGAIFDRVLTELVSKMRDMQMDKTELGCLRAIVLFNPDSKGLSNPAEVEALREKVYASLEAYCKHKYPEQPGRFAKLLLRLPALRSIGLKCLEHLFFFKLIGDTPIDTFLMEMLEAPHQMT

For assay [2], the target named is human Retinoid X Receptor beta (RXRb), RXRB (gene 6257) (UniProt P28702). The experiment in a line: ATG_RXRb_TRANS: Attagene TRANS-FACTORIAL HepG2 Assay for human Retinoid X Receptor beta (RXRb) (AID 2283013; active = hit-call score of the fitted dose curve at least 0.9, where 1 is the maximum). An outline of the steps: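 Read-out: reporter mRNA induction via RT-PCR plus capillary electrophoresis fluorescence, analysed as signal increase relative to DMSO. Cells were human HepG2, transiently transfected with GAL4-UAS reporter constructs and chimeric receptor-Gal4 fusions, dosed for 24 h.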
human Retinoid X Receptor beta (RXRb), RXRB (gene 6257), sequence (P28702 whole entry, looked up, the tested form may be a part): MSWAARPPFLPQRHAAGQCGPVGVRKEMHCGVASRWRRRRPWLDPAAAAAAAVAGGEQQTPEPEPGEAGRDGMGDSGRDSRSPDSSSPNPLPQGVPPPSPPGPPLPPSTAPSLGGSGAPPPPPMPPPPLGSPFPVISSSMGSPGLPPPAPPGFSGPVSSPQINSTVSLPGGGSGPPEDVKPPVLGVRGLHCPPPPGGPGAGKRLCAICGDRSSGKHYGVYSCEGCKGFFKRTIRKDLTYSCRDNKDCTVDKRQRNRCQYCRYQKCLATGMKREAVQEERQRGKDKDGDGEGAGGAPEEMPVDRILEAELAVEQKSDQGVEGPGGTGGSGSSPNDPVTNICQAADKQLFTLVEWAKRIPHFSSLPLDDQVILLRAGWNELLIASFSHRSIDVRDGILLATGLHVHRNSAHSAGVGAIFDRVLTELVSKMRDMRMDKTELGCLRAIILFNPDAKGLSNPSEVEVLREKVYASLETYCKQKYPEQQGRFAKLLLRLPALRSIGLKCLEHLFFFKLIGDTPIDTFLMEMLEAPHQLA

The target of assay [3] is human Thyroid Receptor alpha (THRa1), THRA (gene 7067) (UniProt P10827). The assay can be described thus: ATG_THRa1_TRANS: Attagene TRANS-FACTORIAL HepG2 Assay for human Thyroid Receptor alpha (THRa1) (AID 2283014; active = hit-call score of the fitted dose curve at least 0.9, where 1 is the maximum). An outline of the steps:
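Measured here is mRNA from a GAL4-UAS reporter in transfected HepG2 cells carrying a Gal4-fused receptor, 24 h post-dose. DMSO served as negative control and baseline.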

Read-out in assay [4]: E-selectin (Homo sapiens) (UniProt P16581)
The assay can be described thus: BSK_3C_Eselectin: BioMAP Diversity Plus: 3C Assay for Eselectin Biomarker Activity (AID 2283015).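 For outcome: cell surface E-selectin protein quantified by ELISA 24 h after dosing.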 Particulars: primary human endothelial cells (HUVEC); actives raise or lower the signal. An outline of the steps: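 Endpoint derived by bidirectional fitting against DMSO vehicle; signal is ELISA-detected E-selectin from primary HUVEC at 24 h post-dosing, with parallel SRB staining (0.1% SRB, 560 nm) flagging cytotoxicity.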

Read-out in assay [5]: Interleukin-1 alpha (IL1a), IL1A (gene 3552)
The experiment in a line: BSK_BE3C_IL1a: BioMAP Diversity Plus: BE3C Assay for Interleukin-1 alpha (IL1a) Biomarker Activity (AID 2283016). Particulars: primary human bronchial epithelial cells; actives raise or lower the signal. An outline of the steps: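 ELISA read-out of IL-1a from human lung bronchial epithelial primary cells, 24 h post-dose. Gain or loss of signal fitted relative to DMSO negative control.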

Read-out in assay [6]: Monocyte Chemoattractant Protein-1 (MCP1), CCL2 (gene 6347)
The experiment in a line: BSK_3C_MCP1: BioMAP Diversity Plus: 3C Assay for Monocyte Chemoattractant Protein-1 (MCP1) Biomarker Activity (AID 2283017). The following applies: primary human endothelial cells (HUVEC); actives raise or lower the signal. The essentials:
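Using human vascular primary endothelium, researchers measured MCP-1 by ELISA 24 h after treatment, with DMSO serving as negative control for bidirectional fitting.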

Read-out in assay [7]: Monocyte Chemoattractant Protein-1 (MCP1), CCL2 (gene 6347)
The assay can be described thus: BSK_4H_MCP1: BioMAP Diversity Plus: 4H Assay for Monocyte Chemoattractant Protein-1 (MCP1) Biomarker Activity (AID 2283018). The following applies: primary human endothelial cells (HUVEC); actives raise or lower the signal. An outline of the steps: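 HUVEC primary cells, 24 h post-dose, MCP-1 by ELISA. Gain or loss of signal fitted bidirectionally vs DMSO baseline. Cytotoxicity: SRB stain (0.1% after 10% TCA fixation), read 560 nm, parallel cultures.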

Read-out in assay [8]: Human Leukocyte Antigen - DR isotype (HLADR), HLA-DRA (gene 3122)
The assay can be described thus: BSK_3C_HLADR: BioMAP Diversity Plus: 3C Assay for Human Leukocyte Antigen - DR isotype (HLADR) Biomarker Activity (AID 2283019).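 For outcome: ELISA of cell-surface HLA-DR on HUVEC 24 h after dosing.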 The following applies: primary human endothelial cells (HUVEC); actives raise or lower the signal. An outline of the steps:
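Compound added to primary HUVEC cultures, 24 h incubation, then HLA-DR determined by ELISA; endpoint derived by bidirectional fitting relative to DMSO negative control.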

Read-out in assay [9]: Monokine induced gamma interferon (MIG), CXCL9 (gene 4283)
The experiment in a line: BSK_3C_MIG: BioMAP Diversity Plus: 3C Assay for Monokine induced gamma interferon (MIG) Biomarker Activity (AID 2283021). Particulars: primary human endothelial cells (HUVEC); actives raise or lower the signal. The essentials:
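HUVEC, 3C system; 24 h chemical exposure; MIG by ELISA; bidirectional fit vs DMSO baseline.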

Assay [10] concerns the target human Vitamin D Receptor (VDR), VDR (gene 7421) (UniProt P11473). The assay can be described thus: ATG_VDR_TRANS: Attagene TRANS-FACTORIAL HepG2 Assay for human Vitamin D Receptor (VDR) (AID 2283022; active = hit-call score of the fitted dose curve at least 0.9, where 1 is the maximum). An outline of the steps: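 Multiplexed TRANS reporter in HepG2; 24 h treatment; reporter mRNA by RT-PCR plus capillary electrophoresis; upregulation scored relative to DMSO.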

Assay [11] in a line: BSK_3C_SRB: Viability Assessment in the BioMAP Diversity Plus: 3C Assay (AID 2283023).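 Note: fitted both ways against DMSO so a hit may be signal rise or drop.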 Particulars: primary human endothelial cells (HUVEC). The essentials: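 Overt cytotoxicity is gauged in parallel confluent HUVEC cultures by SRB total-protein staining at the time of biomarker measurement, 24 h after dosing. Gain or loss of signal is fitted versus DMSO.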
Read-out in assay [12]: Matrix Metallopeptidase 1 (MMP1), MMP1 (gene 4312)
The assay can be described thus: BSK_BE3C_MMP1: BioMAP Diversity Plus: BE3C Assay for Matrix Metallopeptidase 1 (MMP1) Biomarker Activity (AID 2283024). The following applies: primary human bronchial epithelial cells; actives raise or lower the signal. An outline of the steps:
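ELISA read-out of MMP1 in human lung bronchial epithelial primary cultures, 24 h post-dose; bidirectional curve fit vs DMSO baseline, gain or loss of signal scored.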

Assay [13] in a line: BSK_3C_Vis: BioMAP Diversity Plus: 3C Assay for Morphology Visualization (AID 2283025).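 For AC50: light microscopy image of cell morphology used as background control.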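 Note: fitted both ways so gain or loss versus DMSO counts.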 Particulars: primary human endothelial cells (HUVEC). The essentials:
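HUVEC, 3C system; light microscopy of morphology at 24 h post-dose. Bidirectional fit vs DMSO baseline. Secondary readout, background-control function.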

Read-out in assay [14]: Pselectin, SELP (gene 6403)
The experiment in a line: BSK_4H_Pselectin: BioMAP Diversity Plus: 4H Assay for Pselectin Biomarker Activity (AID 2283026). The following applies: primary human endothelial cells (HUVEC); actives raise or lower the signal. An outline of the steps: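 HUVEC, 24 h chemical exposure; P-selectin read by ELISA. Bidirectional curve fit vs DMSO baseline; gain or loss of signal scored.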

Assay [15] is described as follows: BSK_4H_SRB: Viability Assessment in the BioMAP Diversity Plus: 4H Assay (AID 2283027).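 Note: cells exposed to compound for 24 h before staining.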 The following applies: primary human endothelial cells (HUVEC). An outline of the steps:
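Cytotoxicity readout: sulforhodamine B (0.1%) staining of total protein after 10% TCA fixation, measured at 560 nm in human umbilical vein endothelium at 24 h. DMSO set the baseline; fitting was bidirectional.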

The nature of assay [16]: BSK_BE3C_SRB: Viability Assessment in the BioMAP Diversity Plus: BE3C Assay (AID 2283028).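 Note: measured 24 h after chemical dosing.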 Particulars: primary human bronchial epithelial cells. An outline of the steps: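 SRB total-protein staining (0.1%, after TCA fixation) of chemically dosed human bronchial epithelial primary cells at 24 h; DMSO serves as the negative control for bidirectional curve fitting.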
Read-out in assay [17]: Thrombomodulin, THBD (gene 7056)
The experiment in a line: BSK_3C_Thrombomodulin: BioMAP Diversity Plus: 3C Assay for Thrombomodulin Biomarker Activity (AID 2283029). Particulars: primary human endothelial cells (HUVEC); actives raise or lower the signal. The essentials:
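HUVEC, 3C conditions; compound 24 h; thrombomodulin by ELISA; bidirectional curve fit vs DMSO baseline; parallel SRB total-protein staining for cytotoxicity.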

Read-out in assay [18]: Urokinase-type plasminogen activator receptor (uPAR), PLAUR (gene 5329)
The assay can be described thus: BSK_4H_uPAR: BioMAP Diversity Plus: 4H Assay for Urokinase-type plasminogen activator receptor (uPAR) Biomarker Activity (AID 2283030). Particulars: primary human endothelial cells (HUVEC); actives raise or lower the signal. An outline of the steps:
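Endpoint derived via bidirectional curve fitting against DMSO baseline; readout was ELISA detection of uPAR on umbilical vein endothelial cells at 24 h post-treatment, with SRB-stained parallel cultures assessing cytotoxicity.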

Read-out in assay [19]: Vascular endothelial growth factor receptor 2 (Homo sapiens) (UniProt P35968)
The experiment in a line: BSK_4H_VEGFRII: BioMAP Diversity Plus: 4H Assay for Vascular endothelial growth factor receptor 2 (VEGFR2) Biomarker Activity (AID 2283031). The following applies: primary human endothelial cells (HUVEC); actives raise or lower the signal. The essentials: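 In this multiplexed HUVEC system, biomarker ELISA was performed after 24 h chemical exposure. Parallel SRB staining (TCA fixation, 560 nm) tracked cytotoxicity; DMSO served as baseline.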

Read-out in assay [20]: Interleukin-8 (IL8), CXCL8 (gene 3576)
The assay can be described thus: BSK_3C_IL8: BioMAP Diversity Plus: 3C Assay for Interleukin-8 (IL8) Biomarker Activity (AID 2283020). The following applies: primary human endothelial cells (HUVEC); actives raise or lower the signal. The essentials: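 HUVEC, 3C stimulation; 24 h compound exposure; IL-8 read by ELISA; gain or loss of signal fitted relative to DMSO control.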

human Thyroid Receptor alpha (THRa1), THRA (gene 7067), sequence (P10827 whole entry, looked up, the tested form may be a part): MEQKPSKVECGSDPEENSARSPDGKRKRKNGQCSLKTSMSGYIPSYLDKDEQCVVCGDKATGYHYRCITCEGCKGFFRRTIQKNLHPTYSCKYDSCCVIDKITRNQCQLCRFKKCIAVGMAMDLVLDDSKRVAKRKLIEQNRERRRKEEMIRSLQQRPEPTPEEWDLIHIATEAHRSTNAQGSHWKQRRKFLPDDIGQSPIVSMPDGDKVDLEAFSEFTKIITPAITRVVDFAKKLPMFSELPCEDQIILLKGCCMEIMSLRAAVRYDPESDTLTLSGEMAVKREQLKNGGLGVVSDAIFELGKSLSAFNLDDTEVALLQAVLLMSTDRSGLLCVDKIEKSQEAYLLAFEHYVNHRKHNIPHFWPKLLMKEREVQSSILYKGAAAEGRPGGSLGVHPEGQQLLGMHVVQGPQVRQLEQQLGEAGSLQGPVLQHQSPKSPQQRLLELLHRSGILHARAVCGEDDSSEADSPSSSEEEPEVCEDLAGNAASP
human Vitamin D Receptor (VDR), VDR (gene 7421), sequence (P11473 whole entry, looked up): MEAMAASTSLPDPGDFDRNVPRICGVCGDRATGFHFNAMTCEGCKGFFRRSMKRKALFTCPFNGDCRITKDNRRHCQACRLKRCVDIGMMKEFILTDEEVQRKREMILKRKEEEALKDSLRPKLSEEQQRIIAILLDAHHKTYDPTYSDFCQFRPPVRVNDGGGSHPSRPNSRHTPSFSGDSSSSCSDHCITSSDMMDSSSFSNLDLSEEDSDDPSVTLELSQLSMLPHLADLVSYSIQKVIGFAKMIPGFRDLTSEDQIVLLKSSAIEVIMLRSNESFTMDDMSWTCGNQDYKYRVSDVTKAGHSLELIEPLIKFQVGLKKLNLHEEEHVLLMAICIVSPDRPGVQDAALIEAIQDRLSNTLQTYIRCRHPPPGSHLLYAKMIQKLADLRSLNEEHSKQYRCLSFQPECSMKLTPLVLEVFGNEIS
E-selectin (Homo sapiens), sequence (P16581 whole entry, looked up): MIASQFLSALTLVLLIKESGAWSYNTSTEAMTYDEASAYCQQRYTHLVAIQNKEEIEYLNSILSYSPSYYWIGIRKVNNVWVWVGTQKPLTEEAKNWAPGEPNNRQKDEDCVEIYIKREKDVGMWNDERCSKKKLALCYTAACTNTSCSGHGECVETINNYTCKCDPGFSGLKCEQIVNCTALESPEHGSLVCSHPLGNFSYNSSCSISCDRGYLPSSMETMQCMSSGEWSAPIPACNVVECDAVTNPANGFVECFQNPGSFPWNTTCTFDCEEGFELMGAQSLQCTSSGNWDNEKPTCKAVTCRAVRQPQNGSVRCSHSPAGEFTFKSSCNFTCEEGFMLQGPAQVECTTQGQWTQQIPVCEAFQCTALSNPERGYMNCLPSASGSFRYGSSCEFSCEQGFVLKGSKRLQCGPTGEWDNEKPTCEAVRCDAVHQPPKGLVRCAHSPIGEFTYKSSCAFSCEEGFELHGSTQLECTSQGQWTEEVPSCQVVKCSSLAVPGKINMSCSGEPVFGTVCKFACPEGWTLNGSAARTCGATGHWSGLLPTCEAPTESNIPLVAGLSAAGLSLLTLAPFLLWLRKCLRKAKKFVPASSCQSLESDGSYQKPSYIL

Consider `CCOC(=O)NCCOc1ccc(Oc2ccccc2)cc1`, for which the outcome in assay [1], in [2], in [3], in assay [5], in assay [9] and in [10] was inactive. For the same compound, the result in [12], in assay [14], in assay [15], in [16], in assay [17] and in [18] was inactive. For the same compound, the result in assay [19] was inactive. Further, the AC50 in [4] was 21.3 µM (active); in assay [6], 28.5 µM (active); in assay [7] it was 18.7 µM (active); in [8], 25.5 µM (active); in assay [11] it was 20 µM (active); in assay [13], 39 µM (active).

Consider `C[C@]12C[C@H](O)[C@H]3[C@@H](CCC4=CC(=O)CC[C@@]43C)[C@@H]1CC[C@@H]2C(=O)CO`, for which the compound was called inactive in assay [1], in assay [2], in [3], in assay [4], in assay [5] and in assay [6]. In addition, the outcome in assay [7], in [8], in assay [20], in assay [9], in [11] and in [12] was inactive. Besides, the result in assay [13], in [14], in assay [15], in assay [16], in assay [17] and in [18] was inactive. The outcome in [19] was inactive.

As for `S=C(S)NCCNC(=S)S.[Mn+2].[S-]C([S-])=NCCN=C([S-])[S-].[Zn+2]`, the call in [1], in [2], in [3], in assay [4], in assay [5] and in assay [6] was inactive. Moreover, the result in [7], in [8], in assay [9], in [10], in [11] and in [12] was inactive. Moreover, the result in assay [13], in assay [14], in assay [15], in assay [16], in assay [17] and in [18] was inactive. Further, the outcome in [19] was inactive. Besides, the figures for the AC50 in [2], in assay [8] and in assay [12] were 20.4 µM (active), 13.3 µM (active) [middle of 4 runs] and 1.34 µM (active), respectively.

With `c1ccc2[nH]c(-c3cscn3)nc2c1`, the outcome in [1], in assay [2], in assay [4], in assay [5], in [6] and in [7] was inactive. Also, the outcome in [8], in [20], in assay [9], in [10], in assay [11] and in assay [12] was inactive. For the same compound, the result in assay [13], in [14], in [15], in assay [16], in assay [17] and in [18] was inactive. In addition, the result in assay [19] was inactive.

Consider `O=C(c1ccc(O)cc1O)c1ccc(O)cc1O`, for which the outcome in assay [1], in [2], in assay [3], in [4], in [5] and in [6] was inactive. Also, the result in assay [7], in assay [8], in [9], in [10], in assay [11] and in assay [12] was inactive. The outcome in assay [13], in assay [14], in assay [15], in [16], in assay [17] and in assay [18] was inactive. For the same compound, the result in assay [19] was inactive.

With `CCNc1nc(N)nc(Cl)n1`, the compound was classed as inactive in assay [1], in [2], in assay [3], in assay [4], in [5] and in [6]. The outcome in [7], in assay [8], in assay [9], in assay [11], in assay [12] and in assay [13] was inactive. The result in assay [14], in [15], in assay [16], in assay [17], in assay [18] and in assay [19] was inactive.

For the origin of these results see PubChem BioAssay (EPA / NIEHS).
